Measurements taken from PubChem BioAssay AID1347383 (Zoeller Lab, School of Medicine, Boston University, 2020).
Calls of active or inactive are those of the source.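 Rule for the calls: active = cell survival after UV exposure 2 SD above solvent-only control wells at 10 µM, confirmed on one or two repeats; inactive = the rest.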

Assay: protection of CHO cells from pyrene-fatty acid UV killing, primary screen, phospholipid biosynthesis inhibitor project, ZR-82 cells, Analyticon library, screen 2 (AID 1347383);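 note: survival reflects blocked phospholipid synthesis cutting uptake of the phototoxic fatty acid; compound and fatty acid exposure 3 h then viability read next day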
Conditions: ZR-82 CHO cells, CellTiter Blue, at 10 µM, peroxisome-deficient CHO-K1 variant, with DGAT-1, DGAT-2 and ACAT inhibitors

SMILES	outcome
C/C=C/[C@@H]1C=C[C@@H]2C[C@H](C)CC[C@H]2[C@]1(C)C(O)=C1C(=O)[C@@H](CO)N(C)C1=O	inactive
CC(C)CC1NC(=O)C2CCCN2C1=O (centres undefined)	inactive
CC(C)=CCCC(C)(O)C1CC[C@]2(C)C1CC[C@@H]1[C@@]3(C)CCC(=O)C(C)(C)[C@@H]3CC[C@]12C (some centres undefined)	inactive
CC(C)=CCCC1(C)C(CC=C(C)C)CC2(CC=C(C)C)C(=O)C(=C(O)c3ccccc3)C(=O)C1(C)C2=O (centres undefined)	inactive
C[N+](C)(C)C(Cc1c[nH]c2ccccc12)C(=O)[O-] (centres undefined)	inactive
COc1cc(C2CC(=O)c3c(O)cc(O)cc3O2)ccc1O (centres undefined)	inactive
O=C(NC(CO)Cc1ccccc1)c1ccccc1 (centres undefined)	inactive
C[C@@H]1CCC2C(C)(C)[C@H](O)CC[C@]2(C)[C@@]12Cc1c(O)cc3c(c1O2)CNC3=O (some centres undefined)	inactive
CC(C)=CCc1cc(C(=O)/C=C/c2ccc(O)cc2)c(O)cc1O	inactive
CC(=O)NC1C=CC(CCC(NC(C)=O)C(=O)O)C=C1 (centres undefined)	inactive
COc1cc(O)c2c(=O)c3cc(O)c(O)cc3oc2c1	inactive
Nc1ncnc2c1ncn2[C@@H]1O[C@H](CO)C[C@H]1O	inactive
COc1cc(CC(C)C(C)Cc2ccc(O)c(O)c2)ccc1O (centres undefined)	inactive
CC(C)(O)[C@@H]1CCC(C)([C@H]2CC[C@]3(C)[C@@H]2[C@H](O)CC2[C@@]4(C)CC[C@H](O)C(C)(C)[C@@H]4CC[C@]23C)O1 (some centres undefined)	inactive
COCc1c(OC)cc2c(c1O)C(O)OCC2 (centres undefined)	inactive
CC1(C)CCC[C@@]2(C)C1C[C@H]1O[C@@]1(C)[C@]21CC[C@](C)(CC(=O)O)O1 (some centres undefined)	inactive
O=C1CC2OC(C(O)c3ccccc3)C(O1)C2O (centres undefined)	inactive
CC1CCCC[C@H]2C(=O)C=C[C@H](O)[C@@H]2CC(=O)O1 (some centres undefined)	inactive
CC(=O)/C=C(O)/C=C/c1ccc(O)cc1	inactive
CC1=CC2=C(C=O)C(=O)[C@](C)(O)[C@@H](O)C2=CO1	inactive
COC(=O)/C=C/c1ncn(C)c1CC=C(C)C	inactive
O=c1c(O)c(-c2cc(O)c(O)c(O)c2)oc2cc(O)cc(O)c12	inactive
CO[C@H]1c2cc(C(C)C)c(O)c(O)c2[C@@]23CCCC(C)(C)C2[C@@H]1OC3=O (some centres undefined)	inactive
C/C1=C\CCC2=CC(OC2=O)C(C)(C)/C=C\C1=O (centres undefined)	inactive
COC1=CC(=O)CC(C)C12Oc1cc(OC)cc(OC)c1C2=O (centres undefined)	inactive
CCCCCCc1cc(O)c(C)c(OC(C)=O)c1O	inactive
C=CC(C)(C)c1c(OC)oc2cccc(C)c2c1=O	inactive
COc1cc(O)cc2c1C(=O)CC(c1ccccc1)O2 (centres undefined)	inactive
COc1ccc(-c2coc3cc(O)cc(O)c3c2=O)cc1	inactive
